Some compounds were tested as several samples or in several runs, with calls that do not always agree. Activity calls are given as the source filed them. The calls were made as follows: active = hit-call score of the fitted dose curve at least 0.9, where 1 is the maximum; inactive = score below 0.9.
What was measured:
[1] = APR_HepG2_NuclearSize_72hr: Apredica 72-hour HepG2 Assay for Nuclear Size (AID 2282925); details: high-content imaging, actives raise or lower the signal
Method in brief: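 HepG2 cells were exposed to compounds at ten concentrations from 0.39 to 200 uM (duplicate, 0.5% DMSO final) for 72 hr. After fixation in 3.7% formaldehyde, nuclei were stained with Hoechst 33342 (2 ug/mL) and imaged at 20x.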

[2] = biological target: CCAAT/enhancer-binding protein beta (Homo sapiens) (UniProt P17676); assay: ATG_C_EBP_CIS: Attagene CIS-FACTORIAL HepG2 Assay for human CCAAT/Enhancer Binding Protein (C/EBP) beta (AID 2282927); details: HepG2 Attagene cis-factorial transcription factor reporter; actives raise or lower the signal
Method in brief: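 Following a 24 h incubation with test chemical, transfected HepG2 cells yielded RNA whose reporter transcripts were quantified by RT-PCR and fluorescent capillary electrophoresis, with DMSO serving as baseline for bidirectional fitting.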

[3] = ATG_CMV_CIS: Attagene CIS-FACTORIAL HepG2 Assay for human CMV (Internal Marker) (AID 2282928); details: HepG2 CMV promoter reporter, transcription factor profiling; actives raise or lower the signal;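 also: endpoint acts as a background internal control marker rather than a target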
Method in brief: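 CMV internal-marker background readout in transiently transfected HepG2 cells bearing cis-regulated reporter units. Reporter mRNA is measured 24 h after dosing by RT-PCR and capillary electrophoresis, with bidirectional fitting against DMSO.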

[4] = ATG_DR4_LXR_CIS: Attagene CIS-FACTORIAL HepG2 Assay for human Liver X Receptor (LXR), DR4 submotif (AID 2282929); details: HepG2 Attagene DR4 cis-reporter, mRNA transcription; actives raise or lower the signal
Method in brief: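 Cells were transfected with multiple reporter transcription units, exposed to chemicals for 24 hours, then lysed for RNA. Reporter mRNA induction was measured by RT-PCR with capillary electrophoresis detection and fitted in both directions relative to DMSO.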

[5] = biological target: Aryl hydrocarbon receptor (Homo sapiens) (UniProt P35869); assay: ATG_Ahr_CIS: Attagene CIS-FACTORIAL HepG2 Assay for human Aryl Hydrocarbon Receptor (Ahr) (AID 2282930); details: HepG2 AhR cis-factorial reporter transcription; actives raise or lower the signal
Method in brief: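 Values derive from bidirectional fitting against DMSO negative control. Underlying signal: cis-element reporter mRNA in transiently transfected HepG2, harvested 24 h post-dose and measured by RT-PCR plus capillary electrophoresis.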

[6] = ATG_AP_1_CIS: Attagene CIS-FACTORIAL HepG2 Assay for human Activator Protein 1 (AP-1) (AID 2282931); details: HepG2 Attagene cis-factorial AP-1 reporter mRNA; actives raise or lower the signal
Method in brief: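 Endogenous transcription-factor activity in human HepG2 liver cells is read through a cis-promoter reporter transcript, sampled 24 h after dosing. Detection uses RT-PCR with capillary electrophoresis; values come from bidirectional fitting relative to DMSO.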

[7] = ATG_AP_2_CIS: Attagene CIS-FACTORIAL HepG2 Assay for human Activator Protein 2 (AP-2) (AID 2282932); details: HepG2 AP-2 cis-reporter, Attagene transcription factor profiling; actives raise or lower the signal
Method in brief: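 HepG2 cells were transiently transfected with multiple cis-promoter reporter transcription units and dosed for 24 h. Reporter mRNA was measured by RT-PCR with capillary electrophoresis fluorescence; bidirectional fits relative to DMSO baseline.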

[8] = ATG_BRE_CIS: Attagene CIS-FACTORIAL HepG2 Assay for human Bone Morphogenetic Protein (BMP) Response Element (BRE) (AID 2282933); details: HepG2 BMP response element reporter, Attagene transcription factor profiling; actives raise or lower the signal
Method in brief: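 A HepG2 multiplex reporter system measured inducible reporter mRNA 24 h post-dosing. Detection: RT-PCR, 6-FAM primer extension, HpaI digestion, capillary electrophoresis. Activity fitted bidirectionally relative to DMSO.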

[9] = biological target: Retinoic acid receptor alpha (Homo sapiens) (UniProt P10276); assay: ATG_DR5_RAR_CIS: Attagene CIS-FACTORIAL HepG2 Assay for human Retinoic Acid Receptor Alpha (RARE), DR5 submotif (AID 2282934); details: HepG2 Attagene cis-factorial RARE DR5 reporter, mRNA; actives raise or lower the signal;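 as to AC50: reporter responds to endogenous RAR alpha beta and gamma in HepG2 not RARA alone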
Method in brief: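 Endpoint fitted in both directions relative to DMSO as negative control. It reflects DR5 cis-element reporter mRNA induction in transiently transfected HepG2 cells, measured 24 h after dosing through RT-PCR and fluorescent capillary electrophoresis.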

[10] = biological target: Transcription factor E2F1 (Homo sapiens) (UniProt Q01094); assay: ATG_E2F_CIS: Attagene CIS-FACTORIAL HepG2 Assay for human E2F Transcription Factor 1 (AID 2282935); details: HepG2 Attagene cis-reporter, E2F reporter RNA transcripts; actives raise or lower the signal
Method in brief: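 HepG2 cells transiently transfected with multiplexed cis-element reporter units, dosed for 24 h. Reporter mRNA measured by RT-PCR, 6-FAM primer-extension labeling, HpaI digestion and capillary electrophoresis; bidirectional fit versus DMSO baseline.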

[11] = ATG_E_Box_CIS: Attagene CIS-FACTORIAL HepG2 Assay for human Enhancer Box (E-box) (AID 2282936); details: HepG2 E-box cis-reporter transcription, actives raise or lower the signal
Method in brief: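 HepG2 cells transiently transfected with multiplexed cis-element reporter units sensing endogenous transcription factor activity; 24 h compound exposure. Reporter mRNA measured by RT-PCR, 6-FAM primer extension, HpaI digestion and capillary electrophoresis; bidirectional fit versus DMSO.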

[12] = ATG_M_61_CIS: Attagene CIS-FACTORIAL HepG2 Assay for M61 Transcription Factor (Internal Marker) (AID 2282937); details: HepG2 Attagene CIS-FACTORIAL M61 internal marker reporter; actives raise or lower the signal
Method in brief: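 Cells were transfected with reporter units under cis-regulatory promoters, treated with chemicals for 24 h, then lysed for RNA. Reporter transcripts were quantified by RT-PCR and capillary electrophoresis, and activity was fitted bidirectionally against DMSO.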

[13] = ATG_M_19_CIS: Attagene CIS-FACTORIAL HepG2 Assay for M19 Transcription Factor (Internal Marker) (AID 2282939); details: HepG2 Attagene CIS-FACTORIAL M19 internal marker reporter; actives raise or lower the signal
Method in brief: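 Chemical-treated HepG2 (24 h) with MRTU constructs; reporter transcripts detected by fluorescent RT-PCR fragment analysis on capillary electrophoresis. Internal background marker, DMSO as baseline.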

[14] = ATG_ERE_CIS: Attagene CIS-FACTORIAL HepG2 Assay for Estrogen Response Element (ERE) (AID 2282940); details: HepG2 ERE cis-reporter, Attagene RNA transcript; actives raise or lower the signal
Method in brief: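 Human liver cells (HepG2) bearing transiently transfected, promoter-regulated reporter units were exposed 24 h. Reporter mRNA induction was detected by capillary electrophoresis of labelled RT-PCR products and fitted bidirectionally to DMSO.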

[15] = ATG_Ets_CIS: Attagene CIS-FACTORIAL HepG2 Assay for human Erythroblast Transformation Specific (ETS) (AID 2282941); details: HepG2 ETS cis-reporter transcription, actives raise or lower the signal
Method in brief: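 HepG2 cells transfected with multiple cis-regulated reporter units measuring endogenous ETS-driven transcription, 24 h after dosing. Reporter mRNA quantified by RT-PCR with capillary electrophoresis; bidirectional fit relative to DMSO.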

[16] = biological target: Hepatocyte nuclear factor 3-beta (Homo sapiens) (UniProt Q9Y261); assay: ATG_FoxA2_CIS: Attagene CIS-FACTORIAL HepG2 Assay for human Forkhead box A2 (FOXA2) (AID 2282942); details: HepG2 cis-reporter transcription factor activity, 24 h; actives raise or lower the signal
Method in brief: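 Endogenous transcription factor activity was read in HepG2 cells carrying transiently transfected cis-promoter reporter units. After 24 h dosing, reporter mRNA was quantified by RT-PCR and capillary electrophoresis, and values fitted bidirectionally versus DMSO.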

[17] = ATG_FoxO_CIS: Attagene CIS-FACTORIAL HepG2 Assay for human Forkhead box O (FoxO) (AID 2282943); details: HepG2 Attagene cis-reporter, FoxO element, mRNA; actives raise or lower the signal
Method in brief: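 Values reflect reporter mRNA induction or loss in HepG2 cells 24 h post-dosing, fitted bidirectionally with DMSO as negative control and baseline. Detection used RT-PCR and fluorescence capillary electrophoresis.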

[18] = ATG_GATA_CIS: Attagene CIS-FACTORIAL HepG2 Assay for human GATA Binding Protein (AID 2282944); details: HepG2 GATA cis-element reporter, Attagene multiplex mRNA; actives raise or lower the signal
Method in brief: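 Transfected cis-reporter HepG2 cells were treated with chemicals for 24 hours. Total RNA was then converted to cDNA, amplified with reporter-specific primers and analysed by fluorescent capillary electrophoresis, using DMSO-treated wells as baseline.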

[19] = ATG_EGR_CIS: Attagene CIS-FACTORIAL HepG2 Assay for human Early Growth Response 1 (EGR1) (AID 2282938); details: HepG2 Attagene CIS-FACTORIAL EGR reporter mRNA; actives raise or lower the signal
Method in brief: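 Endogenous TF activity in HepG2 liver cells was gauged through cis-promoter reporter constructs transiently transfected. After 24 h dosing, reporter mRNA was quantified by RT-PCR and capillary electrophoresis, and curves fitted in both directions versus DMSO.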

[20] = ATG_CRE_CIS: Attagene CIS-FACTORIAL HepG2 Assay for human cAMP Responsive Element (CRE) binding protein 3 (AID 2282926); details: HepG2 CRE cis-reporter, Attagene multiplexed mRNA; actives raise or lower the signal
Method in brief: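 Transfected HepG2 were treated for 24 hours, then RNA was extracted and reporter cDNA amplified with sequence-specific primers. Labelled fragments were separated by capillary electrophoresis, and the CRE signal was fitted bidirectionally with DMSO as baseline.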

Measured: AC50

Aryl hydrocarbon receptor (Homo sapiens), sequence (P35869 whole entry, looked up): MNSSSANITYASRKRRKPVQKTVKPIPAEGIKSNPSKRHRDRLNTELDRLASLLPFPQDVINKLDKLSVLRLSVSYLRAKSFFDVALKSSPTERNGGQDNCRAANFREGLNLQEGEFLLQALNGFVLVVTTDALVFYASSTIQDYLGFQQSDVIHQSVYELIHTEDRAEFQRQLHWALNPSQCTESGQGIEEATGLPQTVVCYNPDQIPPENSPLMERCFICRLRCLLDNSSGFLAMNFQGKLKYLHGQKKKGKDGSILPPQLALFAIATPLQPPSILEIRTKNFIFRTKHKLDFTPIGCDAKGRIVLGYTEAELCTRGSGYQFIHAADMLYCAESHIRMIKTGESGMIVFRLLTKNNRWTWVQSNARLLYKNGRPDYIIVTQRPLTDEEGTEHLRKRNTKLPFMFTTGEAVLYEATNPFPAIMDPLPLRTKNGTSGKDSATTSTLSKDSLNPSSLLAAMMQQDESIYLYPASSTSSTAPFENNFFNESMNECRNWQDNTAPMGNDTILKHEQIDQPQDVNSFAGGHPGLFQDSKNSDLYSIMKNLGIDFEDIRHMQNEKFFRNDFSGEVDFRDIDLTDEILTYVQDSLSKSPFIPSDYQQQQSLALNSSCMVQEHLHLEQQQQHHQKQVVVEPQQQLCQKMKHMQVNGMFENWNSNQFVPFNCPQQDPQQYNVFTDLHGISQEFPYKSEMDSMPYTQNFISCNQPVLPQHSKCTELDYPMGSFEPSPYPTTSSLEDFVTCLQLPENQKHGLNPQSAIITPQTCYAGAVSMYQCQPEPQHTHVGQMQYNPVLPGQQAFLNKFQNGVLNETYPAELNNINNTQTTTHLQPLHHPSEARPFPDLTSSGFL
Retinoic acid receptor alpha (Homo sapiens), sequence (P10276 whole entry, looked up): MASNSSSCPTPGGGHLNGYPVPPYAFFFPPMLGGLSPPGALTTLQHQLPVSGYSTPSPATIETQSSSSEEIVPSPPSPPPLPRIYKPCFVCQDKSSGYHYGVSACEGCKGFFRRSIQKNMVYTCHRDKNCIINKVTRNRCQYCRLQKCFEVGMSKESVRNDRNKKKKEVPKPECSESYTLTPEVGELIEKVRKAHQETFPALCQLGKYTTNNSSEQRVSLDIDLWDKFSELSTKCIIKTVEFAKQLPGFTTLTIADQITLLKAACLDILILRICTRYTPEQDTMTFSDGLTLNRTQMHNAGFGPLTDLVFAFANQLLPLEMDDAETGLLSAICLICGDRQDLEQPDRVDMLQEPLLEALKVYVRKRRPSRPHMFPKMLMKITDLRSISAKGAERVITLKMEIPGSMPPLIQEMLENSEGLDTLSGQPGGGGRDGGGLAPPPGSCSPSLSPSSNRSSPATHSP
CCAAT/enhancer-binding protein beta (Homo sapiens), sequence (P17676 whole entry, looked up): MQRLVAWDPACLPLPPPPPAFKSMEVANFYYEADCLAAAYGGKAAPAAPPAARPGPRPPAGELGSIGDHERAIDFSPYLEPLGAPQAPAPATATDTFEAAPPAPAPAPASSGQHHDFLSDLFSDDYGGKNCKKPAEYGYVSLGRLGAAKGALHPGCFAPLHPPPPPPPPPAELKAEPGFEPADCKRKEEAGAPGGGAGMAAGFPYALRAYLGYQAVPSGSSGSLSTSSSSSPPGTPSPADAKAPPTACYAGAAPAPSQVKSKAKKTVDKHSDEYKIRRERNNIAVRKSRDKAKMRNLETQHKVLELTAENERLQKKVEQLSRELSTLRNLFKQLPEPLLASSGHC
Hepatocyte nuclear factor 3-beta (Homo sapiens), sequence (Q9Y261 whole entry, looked up): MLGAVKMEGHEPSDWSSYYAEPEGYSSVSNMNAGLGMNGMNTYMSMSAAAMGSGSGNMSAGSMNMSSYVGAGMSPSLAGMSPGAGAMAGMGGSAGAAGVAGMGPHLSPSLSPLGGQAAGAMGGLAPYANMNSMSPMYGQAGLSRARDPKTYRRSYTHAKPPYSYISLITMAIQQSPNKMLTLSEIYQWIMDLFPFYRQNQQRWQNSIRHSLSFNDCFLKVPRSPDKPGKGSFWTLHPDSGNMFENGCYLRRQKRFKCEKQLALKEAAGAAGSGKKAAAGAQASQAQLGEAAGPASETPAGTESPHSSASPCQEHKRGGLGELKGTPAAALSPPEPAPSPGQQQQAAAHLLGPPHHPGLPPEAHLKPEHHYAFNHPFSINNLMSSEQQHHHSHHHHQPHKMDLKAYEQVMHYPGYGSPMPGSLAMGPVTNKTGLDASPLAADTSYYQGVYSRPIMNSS
Transcription factor E2F1 (Homo sapiens), sequence (Q01094 whole entry, looked up): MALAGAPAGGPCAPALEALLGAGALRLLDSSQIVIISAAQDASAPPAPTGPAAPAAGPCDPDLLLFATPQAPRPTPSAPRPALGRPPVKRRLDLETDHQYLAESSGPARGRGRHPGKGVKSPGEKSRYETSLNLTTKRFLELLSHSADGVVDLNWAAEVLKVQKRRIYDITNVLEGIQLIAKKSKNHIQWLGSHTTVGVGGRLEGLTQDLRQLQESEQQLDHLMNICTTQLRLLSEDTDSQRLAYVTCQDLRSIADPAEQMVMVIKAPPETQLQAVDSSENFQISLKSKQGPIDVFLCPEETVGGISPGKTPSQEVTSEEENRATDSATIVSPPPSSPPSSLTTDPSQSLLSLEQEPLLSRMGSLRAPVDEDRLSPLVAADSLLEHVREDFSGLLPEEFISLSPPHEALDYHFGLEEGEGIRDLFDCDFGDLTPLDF

COc1cc(C(C)C)c2c(c1)S(=O)(=O)N(COc1cc(=O)n3cccc(OCCN4CCCCC4)c3n1)C2=O
active: [2] 3.74 µM | [3] 2.2 µM | [4] 0.643 µM | [6] 2.24 µM | [9] 0.812 µM | [12] 12.3 µM | [15] 2.02 µM | [18] 14.1 µM
not listed: [19] | [20]
inactive: all other assays above

CCCOc1ccc(S(=O)(=O)N2CCN(CC)CC2)cc1-c1nc2c(CC)n(Cc3ccccn3)nc2c(=O)[nH]1
active: [4] 150 µM
not listed: [15] | [19] | [20]
inactive: all other assays above

CC(=O)c1ccccc1
not listed: [9] | [20]
inactive: all other assays above

CCCCOC(=O)c1ccccc1
not listed: [5] | [19]
inactive: all other assays above

COc1cc2c(c(OC)c1OC)-c1ccc(OC)c(=O)cc1[C@@H](NC(C)=O)CC2
active: [3] 0.0703 µM | [6] 0.123 µM | [7] 61.1 µM | [8] 4.6 µM | [11] 0.592 µM
not listed: [20]
inactive: all other assays above

COCc1nnc(-c2ccc[n+]([O-])c2)n1-c1c(Cl)c(Cl)cc2[nH]c(=O)c(=O)[nH]c12
not listed: [15] | [20]
inactive: all other assays above

CC(C)C(=O)Nc1ccc([N+](=O)[O-])c(C(F)(F)F)c1
active: [1] 111 µM | [5] 135 µM | [6] 23.5 µM | [8] 65.1 µM
not listed: [15] | [20]
inactive: all other assays above

OCC(CO)(CO)CO
inactive: [1] | [2] | [3] | [4] | [5] | [6] | [7] | [8] | [9] | [10] | [11] | [12] | [13] | [14] | [15] | [16] | [17] | [18]
active: [14] 100 µM

NC(=O)N1c2ccccc2C=Cc2ccccc21
active: [14] 49.9 µM
not listed: [19] | [20]
inactive: all other assays above

CCCC(CCC)C(=O)O
not listed: [4] | [9] | [15] | [16]
inactive: all other assays above

Cc1ccc(S(=O)(=O)NC(=O)NN2CCCCCC2)cc1
not listed: [20]
inactive: all other assays above

OCc1ccccc1
not listed: [15] | [20]
inactive: all other assays above

O=S1(=O)CCCO1
not listed: [9] | [15] | [20]
inactive: all other assays above

c1ccc2cc3ccccc3cc2c1
not listed: [15] | [20]
inactive: all other assays above

Source: PubChem BioAssay (EPA / NIEHS)
